{
  "source": "PubChem BioAssay AID720566",
  "about": "(Broad Institute, 2013)",
  "note": "Results with a measured potency or affinity are listed apart. Activity calls are given as the source filed them.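 The calls were made as follows: active = in all runs, an absorbance decrease of 25% or more of the average positive control decrease; inconclusive = runs conflict, with both active and inactive results; inactive = all runs inactive, opposite-direction effects included.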",
  "data": [
    {"target": "Protein disulfide-isomerase A6 (Homo sapiens) (UniProt Q15084)", "sequence (Q15084 whole entry, looked up)": "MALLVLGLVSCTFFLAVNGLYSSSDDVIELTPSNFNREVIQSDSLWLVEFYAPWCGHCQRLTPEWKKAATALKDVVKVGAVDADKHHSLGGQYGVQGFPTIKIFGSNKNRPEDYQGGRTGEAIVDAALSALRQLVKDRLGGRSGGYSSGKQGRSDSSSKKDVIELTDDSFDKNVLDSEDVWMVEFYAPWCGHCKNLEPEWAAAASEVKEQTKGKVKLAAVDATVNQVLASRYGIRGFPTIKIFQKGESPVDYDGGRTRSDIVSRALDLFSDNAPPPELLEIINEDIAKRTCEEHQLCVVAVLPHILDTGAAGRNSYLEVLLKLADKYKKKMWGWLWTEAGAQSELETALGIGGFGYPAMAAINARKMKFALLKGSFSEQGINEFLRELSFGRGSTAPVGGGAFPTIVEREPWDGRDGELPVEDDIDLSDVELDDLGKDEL", "test": "reduced insulin turbidity driven by ERp5 (PDIA6) – biochemical, absorbance 650 nm, cherry-picked samples, dose response (AID 720566);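 also: negative values mean less insulin aggregation so ERp5 inhibition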", "conditions": "Recombinant ERp5 insulin aggregation; series mostly up to 35 µM", "values": [
      {"smiles": "CCC(=O)Nc1ccc2c(c1)C(=O)N(C)[C@@H]1CC[C@@H](CC(=O)NCC3CC3)O[C@@H]1CO2", "outcome": "inactive"},
      {"smiles": "COc1ccc2c3c([nH]c2c1)[C@H](CO)N(C(=O)CN(C)C)CC31CCN(CC2CCCC2)CC1", "outcome": "inactive"},
      {"smiles": "CCc1csc(CCNC(=O)C2CCC(=O)N(CCc3cccc(F)c3)C2)n1", "note": "(centres undefined)", "outcome": "inactive"},
      {"smiles": "C/C=C/c1ccc2c(c1)O[C@@H](CN(C)S(C)(=O)=O)[C@H](C)CN([C@H](C)CO)S2(=O)=O", "outcome": "inactive"},
      {"smiles": "Cc1cccc(Oc2ccc(NS(=O)(=O)c3ccc(C)c(C(=O)O)c3)cc2)c1", "outcome": "inactive"},
      {"smiles": "O=C(C[C@H]1C[C@@H]2c3cc(NC(=O)C4CCC4)ccc3O[C@@H]2[C@H](CO)O1)NCC(F)(F)F", "outcome": "inactive"},
      {"smiles": "Cc1ccc([C@H]2N[C@]3(CCCN(Cc4ccc(Cl)cc4)C3=O)[C@H]3C(=O)N(C)C(=O)[C@@H]23)cc1", "outcome": "inactive"},
      {"smiles": "C[C@@H]1CN([C@H](C)CO)C(=O)c2cc(C#CCN(C)C)cnc2O[C@H]1CN(C)Cc1cccc(F)c1", "outcome": "inactive"},
      {"smiles": "Cc1cccc(S(=O)(=O)N(C)C[C@H]2OCc3cnnn3CCCC(=O)N([C@@H](C)CO)C[C@H]2C)c1", "outcome": "inactive"},
      {"smiles": "CCN(CC)S(=O)(=O)c1cc(NC(=O)c2ccc(-n3cncn3)c([N+](=O)[O-])c2)ccc1C", "outcome": "inactive"},
      {"smiles": "C[C@H]1CN([C@@H](C)CO)C(=O)c2cccc(NC(=O)c3nc4ccccc4s3)c2O[C@@H]1CN(C)C(=O)Nc1ccc(C(F)(F)F)cc1", "outcome": "inactive"},
      {"smiles": "O=C(CN1C(=O)NC2(CCCC2)C1=O)Nc1cc(C(F)(F)F)ccc1N1CCCCC1", "outcome": "inactive"},
      {"smiles": "Cc1cc(Br)cc(Br)c1OCC(=O)NNC(=O)CCC(=O)NCc1ccccc1", "outcome": "inactive"},
      {"smiles": "COc1ccc(Cc2nnc(SCC(=O)NC3(C#N)CCCCC3)n2N)cc1", "outcome": "inactive"},
      {"smiles": "CC(C)C#Cc1cnc2c(c1)C(=O)N([C@@H](C)CO)C[C@@H](C)[C@H](CN(C)C(=O)c1ccccc1F)O2", "outcome": "inactive"},
      {"smiles": "C[C@@H]1CCCCO[C@@H](CN(C)C(=O)CCC(F)(F)F)[C@H](C)CN([C@@H](C)CO)C(=O)c2cc(NS(=O)(=O)c3ccc(Cl)cc3)ccc2O1", "outcome": "inactive"},
      {"smiles": "CCN1[C@@H]2c3ccc(-c4ccccc4)c(=O)n3C[C@@H]2[C@@H](CO)[C@@H]1C(=O)NCC(F)(F)F", "outcome": "inactive"},
      {"smiles": "C[C@H]1CN([C@@H](C)CO)C(=O)Cc2cc(NC(=O)Nc3cccc4ccccc34)ccc2O[C@H]1CN(C)C(=O)Nc1cccc2ccccc12", "outcome": "inactive"},
      {"smiles": "O=C(Nc1ccncc1)C1CCN(S(=O)(=O)c2cccc(C(F)(F)F)c2)CC1", "outcome": "inactive"},
      {"smiles": "COc1ccccc1NS(=O)(=O)c1ccc(C(=O)N2CCN(c3ccccn3)CC2)cc1", "outcome": "inactive"},
      {"smiles": "C[C@@H]1CN([C@H](C)CO)C(=O)c2cc(-c3cccc(C#N)c3)cnc2O[C@H]1CN(C)Cc1cncnc1", "outcome": "inactive"},
      {"smiles": "O=C(Nc1ccncc1)C1CC(=O)N(c2ccccc2)C1", "note": "(centres undefined)", "outcome": "inactive"},
      {"smiles": "COC(=O)C[C@H]1C[C@@H]2c3cc(NC(=O)Cc4ccncc4)ccc3O[C@@H]2[C@@H](CO)O1", "outcome": "inactive"},
      {"smiles": "CCC(=O)N(C)C[C@H]1Oc2cc(-c3ccc(C#N)cc3)ccc2S(=O)(=O)N([C@@H](C)CO)C[C@@H]1C", "outcome": "inactive"},
      {"smiles": "CCCNC(=O)[C@H]1[C@H](CO)[C@H]2Cn3c(ccc(/C=C/c4ccccc4)c3=O)[C@@H]1N2C(C)=O", "outcome": "inactive"},
      {"smiles": "COc1ccc(NC(=O)Nc2ccc3c(c2)C(=O)N([C@H](C)CO)C[C@H](C)[C@@H](CN(C)C(=O)C2CCCCC2)OCCCC[C@H](C)O3)cc1", "outcome": "inactive"},
      {"smiles": "COc1ccc2c3c(n(C)c2c1)[C@H](CO)N(S(C)(=O)=O)CC31CCN(CC2CCCC2)CC1", "outcome": "inactive"},
      {"smiles": "O=C(C[C@@H]1C[C@H]2c3cc(NC(=O)CC4CC4)ccc3O[C@H]2[C@@H](CO)O1)NCc1ccc(-c2ccccc2)cc1", "outcome": "inactive"},
      {"smiles": "COC(=O)C[C@H]1C[C@H]2c3cc(NC(=O)Cc4ccncc4)ccc3O[C@H]2[C@H](CO)O1", "outcome": "inactive"},
      {"smiles": "Cc1noc(C)c1S(=O)(=O)Nc1cccc2c1O[C@H](CN(C)C(=O)Nc1ccc(C(F)(F)F)cc1)[C@H](C)CN([C@@H](C)CO)C2=O", "outcome": "inactive"},
      {"smiles": "C[C@H](CO)N1C[C@H](C)[C@H](CN(C)Cc2ccc(C(F)(F)F)cc2)Oc2ccc(NC(=O)Nc3cccc4ccccc34)cc2CC1=O", "outcome": "inactive"},
      {"smiles": "CCCC(=O)N1CC2(C1)CN(C(=O)C1CCCCC1)[C@H](CO)c1[nH]c3cc(OC)ccc3c12", "outcome": "inactive"},
      {"smiles": "C[C@@H]1CCCCO[C@@H](CN(C)C(=O)CCC(F)(F)F)[C@@H](C)CN([C@@H](C)CO)C(=O)c2cc(NS(=O)(=O)c3ccc(Cl)cc3)ccc2O1", "outcome": "inactive"},
      {"smiles": "CN(C)C(=O)C[C@H]1C[C@H]2c3cc(NS(C)(=O)=O)ccc3O[C@H]2[C@@H](CO)O1", "outcome": "inactive"}
    ]}
  ]
}
